Screening results from PubChem BioAssay.
Rows were chosen to be rich in hits. Some 2.9% of all compounds tested hit in one or more screens of this group.
EBNA-1 inhibitor – EBNA-1 DNA-binding inhibitors, primary screen, biochemical, fluorescence polarization. inhibition, % at 14.8 µM. 0.34% of 300,000 active. AID 1950, 2009; in the data active = inhibition above about 28%
PAFAH1B2 inh – PAFAH1B2 enzyme inhibitors, primary screen, biochemical, fluorescence polarization, human; recombinant PAFAH1B2, FP-rhodamine activity probe; Platelet-activating factor acetylhydrolase IB subunit alpha2 (Homo sapiens), P68402; inhibition, % at 3.39 µM; 1.2% of 340,000 active;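 active = inhibition above the mean of all tested compounds plus 3 SD, cut at about 24% in these data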;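 note: 0% = enzyme with DMSO and 100% = wells lacking PAFAH1B2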
Target sequence (P68402 whole entry, looked up): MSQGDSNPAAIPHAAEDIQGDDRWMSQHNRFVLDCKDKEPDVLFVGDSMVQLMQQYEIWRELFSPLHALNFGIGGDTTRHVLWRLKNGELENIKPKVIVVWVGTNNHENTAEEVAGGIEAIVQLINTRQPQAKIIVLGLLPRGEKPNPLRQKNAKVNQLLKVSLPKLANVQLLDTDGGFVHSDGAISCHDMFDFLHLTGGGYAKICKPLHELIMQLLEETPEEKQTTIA
PAFAH1B3 inh – PAFAH1B3 enzyme inhibitors, primary screen, biochemical, fluorescence polarization, human. Platelet-activating factor acetylhydrolase IB subunit alpha1 (Homo sapiens), Q15102. recombinant PAFAH1B3, FP-rhodamine probe. inhibition, % at 3.39 µM. 0.28% of 340,000 active. AID 492972, 2010;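 active = inhibition above the screen-wide average of all tested compounds plus 3 SD, cut at about 25% in these data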;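 note: 0% = enzyme with DMSO only and 100% = wells lacking PAFAH1B3 protein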
Target sequence (Q15102 whole entry, looked up): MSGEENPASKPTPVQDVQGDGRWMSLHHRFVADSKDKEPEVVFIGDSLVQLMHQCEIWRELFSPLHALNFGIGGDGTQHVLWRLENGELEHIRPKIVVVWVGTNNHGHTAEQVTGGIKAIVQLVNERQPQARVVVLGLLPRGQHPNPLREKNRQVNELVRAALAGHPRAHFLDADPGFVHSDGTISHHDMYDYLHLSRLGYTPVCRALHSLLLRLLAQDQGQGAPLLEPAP
rCAG binder – binders of r(CAG) RNA repeats, primary screen, biochemical, fluorescence; inhibition, % at 3 µM; r(CAG) RNA repeat, TO-PRO-1 dye displacement fluorescence; 1.3% of 370,000 active;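 active = inhibition above the plate cutoff, the mean of all test compounds on that plate plus 3 SD, cut at about 35% in these data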;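 note: 0% = DMSO alone and 100% = 100 µM mitoxantrone as full dye displacement; higher means more dye released from RNA so lower well fluorescence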
ZTA DNA inh – ZTA (EBV) inhibition in EBNA-1 counter-screen; P03206; inhibition, % at 11 µM; AID 2234; 0.15% of 320,000 active; ZTA-DNA binding, fluorescence polarization; in the data active = inhibition above about 33%
Target sequence (P03206 whole entry, looked up): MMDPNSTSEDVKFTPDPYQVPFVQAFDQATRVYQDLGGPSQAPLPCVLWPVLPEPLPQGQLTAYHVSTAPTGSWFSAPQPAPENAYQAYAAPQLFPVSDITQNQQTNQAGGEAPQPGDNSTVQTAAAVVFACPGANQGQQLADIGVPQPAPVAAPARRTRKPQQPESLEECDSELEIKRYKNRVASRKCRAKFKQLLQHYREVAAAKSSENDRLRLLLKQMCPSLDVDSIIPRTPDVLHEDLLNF
PAFAH2 inh – PAFAH2 enzyme inhibitors, primary screen, biochemical, fluorescence polarization, human; recombinant PAFAH2, FP-rhodamine activity probe; inhibition, % at 3.39 µM; AID 492956, 2010; 0.99% of 340,000 active; Platelet-activating factor acetylhydrolase 2, cytoplasmic (Homo sapiens), Q99487;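 active = inhibition above the mean over all tested compounds plus 3 SD, cut at about 30% in these data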;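 note: inhibitors block probe labeling of enzyme so polarization drops; 0% = enzyme with DMSO and 100% = wells lacking PAFAH2 protein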
rCAG binder conf – small molecules binding CAG repeat RNA – biochemical, fluorescence, confirmation. AID 652065, 2013. 70% of 4,300 active. shares compounds with rCAG binder. inhibition, % at 3 µM. r(CAG) RNA repeat, TO-PRO-1 dye displacement fluorescence;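 active = inhibition above a per-plate cutoff, the mean inhibition of sample wells plus 3 SD, cut at about 35% in these data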;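 note: loss of TO-PRO-1 fluorescence as compound displaces dye from 1x1 AA loop RNA; 0% = DMSO only wells and 100% = 100 µM mitoxantrone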
dCAG dye counter – displacement of TO-PRO-1 from CAG DNA duplex, counter-screen for rCAG RNA repeat binder project, biochemical, fluorescence, TO-PRO-1 dye, d(CAG) DNA oligo; 94% of 4,300 active; d(CAG) DNA oligo TO-PRO-1 dye displacement; inhibition, % at 3 µM; shares compounds with rCAG binder;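 active = inhibition above its plate's cutoff, the mean test-well inhibition plus 3 SD, cut at about 4.8% in these data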;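 note: 0% = DNA dye mix with DMSO and 100% = 100 µM mitoxantrone; hits displace the dye from DNA and so lower well fluorescence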
Starred values were filed as active, the others as inactive; nt = no result shown.

SMILES | EBNA-1 inhibitor | PAFAH1B2 inh | PAFAH1B3 inh | rCAG binder | ZTA DNA inh | PAFAH2 inh | rCAG binder conf | dCAG dye counter
O=C(CSc1nc(O)cc(=O)n1-c1ccccc1)Nc1nc2ccccc2s1 | -7 | -3 | -11 | 44* | -6 | -8 | 52* | 19*
CC(C)c1cc(C(C)C)c(S(=O)(=O)N2CCCC(C(=O)N3CCN(Cc4ccccc4)CC3)C2)c(C(C)C)c1 (stereo not drawn) | nt | nt | nt | 7 | nt | nt | nt | nt
O=C(COc1ccccc1Cl)Nc1ccc(C(=O)O)cc1NC(=O)COc1ccccc1Cl | -8 | 7 | -2 | 67* | 1 | 0 | 53* | 19*
CCc1ccc(CCNC(=O)OCCCN2CCC3(CCC(c4ccccc4)CC3)C2=O)cc1 (stereo not drawn) | nt | nt | nt | 7 | nt | nt | nt | nt
Cc1ccc(-c2cc(C(=O)NN=Cc3ccc(-c4ccccc4)cc3)[nH]n2)cc1C | nt | nt | nt | 8 | nt | nt | nt | nt
O=C(N[C@@H](Cc1ccccc1)C(=O)OCc1ccccc1)c1ccco1 | nt | 6 | 11 | 2 | nt | 1 | nt | nt
CCCC[C@@H]1C(=O)N2N=Cc3cc(C)c(C)cc3[C@H]2N2N=Cc3cc(C)c(C)cc3[C@@H]12 | nt | nt | nt | 9 | nt | nt | nt | nt
C#CCN1CC(N(C)CCOC(=O)c2ccc(C(C)(C)C)cc2)CS1(=O)=O (stereo not drawn) | nt | nt | nt | 0 | nt | nt | nt | nt
COc1ccc(-c2cc(=O)oc3c(C)c(OCC(=O)N(C)C)ccc23)cc1 | 2 | 5 | 4 | -6 | 4 | 3 | nt | nt
COc1ccc(C(=O)O)cc1NC(=S)NC(=O)/C=C/c1ccc(C(C)C)cc1 | -4 | 0 | 12 | 57* | 12 | -1 | 75* | 40*
O=C(OCC12CC3CC(CC(C3)C1)C2)c1ccc(NCc2cc(O)ccc2O)cc1 | nt | 5 | -2 | 26 | nt | 6 | nt | nt
COc1cccc(C(=O)n2ccc3ccc(-c4ccc5ccn(C(=O)c6cccc(OC)c6)c5c4)cc32)c1 | nt | nt | nt | 7 | nt | nt | nt | nt
CS(=O)(=O)c1ccc2nc(NC(=O)Nc3cccc(Cl)c3)sc2c1 | 23 | -7 | -66 | 71* | 20 | -13 | 63* | 47*
Cc1ccc(Nc2nc(Cl)c(C=O)s2)cc1Cl | 1 | 6 | 2 | 43* | -8 | -14 | 20 | 12*
Cc1cc(-c2n[nH]c(=S)n2N=Cc2ccc(OCc3ccccc3)cc2)n[nH]1 | nt | nt | nt | 35* | nt | nt | 40* | 9.8*
COc1ccc(-c2cc(=O)c3cccc(CC(=O)O)c3o2)cc1 | nt | nt | nt | 3 | nt | nt | nt | nt
O=C(NCC[C@@H]1CC[C@@H](NC(=O)c2cnccn2)[C@@H](CO)O1)c1ccc2c(c1)OCO2 | nt | nt | nt | 4 | nt | nt | nt | nt
Cc1cccc(OCC(=O)Nc2nnc(S(=O)(=O)N3CCCCC3)s2)c1 | 3 | 5 | 4 | 13 | 12 | 1 | nt | nt
O=C(/C=C/c1cccs1)Nc1scc(-c2ccccc2)c1C(=O)O | nt | -8 | -15 | 37* | nt | -13 | 36* | 11*
COc1cccc(/C=C(/C#N)c2ccc(Cl)cc2)c1OCc1cccc(C(=O)O)c1 | -6 | 20 | 1 | 42* | 8 | 7 | 69* | 29*
O=C(O)CSc1nnc(COc2cccc3ccccc23)n1Cc1ccccc1 | -3 | 5 | 2 | 38* | 8 | 0 | 43* | 11*
COc1cc(/C=C/C(=O)O)cc(S(=O)(=O)Nc2ccc3nc(SC)sc3c2)c1OC | -9 | 1 | 6 | 50* | -4 | 14 | 32 | 9.6*
CCOc1ccc(CNC(=O)c2cc3oc4ccccc4c3n2C)cc1 | 5 | 2 | 1 | -2 | -6 | 1 | nt | nt
Cc1ccc(C(=O)N/C(=C\c2ccc(Br)cc2)c2nc(=S)[nH][nH]2)cc1 | -4 | -3 | -13 | 41* | -19 | -2 | 53* | 23*
c1ccn(-c2ccc(-c3noc(CCc4ccncc4)n3)cc2)c1 | nt | nt | nt | 3 | nt | nt | nt | nt
SMILES | EBNA-1 inhibitor | PAFAH1B2 inh | PAFAH1B3 inh | rCAG binder | ZTA DNA inh | PAFAH2 inh | rCAG binder conf | dCAG dye counter
CCC1CCc2c(sc(NC(=O)C3CC=CCC3C(=O)O)c2C#N)C1 (stereo not drawn) | 11 | 7 | 1 | 59* | 5 | -6 | 39* | 11*
O=C(CSc1nc2[nH]c(=O)cc(O)c2s1)Nc1ccc(Cl)c(C(F)(F)F)c1 | nt | 7 | 10 | 41* | -20 | 0 | 31 | 11*
COc1ccc(-c2nn(-c3ccccc3)cc2C(=O)NC(=S)NNC(=O)c2ccncc2)cc1 | 0 | 5 | 12 | 56* | -2 | 1 | 55* | 20*
Cc1cccc2c1c1ccc3c(c1n2C)C(=O)C=CC3=O | nt | 10 | 20 | 39* | nt | 7 | 20 | 13*
CCCCOCCCNC(=O)C[C@H]1C[C@@]2(C(=O)OC)C(=C[C@H](C(C)C)O[C@@H]2C2CC2)N(Cc2ccccc2)C1=O | nt | nt | nt | 0 | nt | nt | nt | nt
Cc1noc(NS(=O)(=O)c2ccc(NC(=O)/C=C/c3ccccc3)cc2)c1C | nt | -3 | 5 | 39* | nt | 0 | 37* | 6.7*
NC(Cc1ccc(Oc2ccc(O)cc2)cc1)C(=O)O (stereo not drawn) | 3 | nt | nt | nt | 10 | nt | nt | nt
Cc1cc2cc(CNC(=S)NCc3ccccc3)ccc2n1C | -2 | -2 | 10 | 6 | 4 | 9 | nt | nt
COc1ccc(S(=O)(=O)NC(=O)C2(C)CCN2C(=O)Cc2ccc(-c3ccccc3)cc2)cc1 (stereo not drawn) | nt | nt | nt | 46* | nt | nt | 44* | 16*
Cc1ccccc1-n1c(SCC(=O)c2cc(C)n(C)c2C)nnc1-c1cccnc1 | -3 | 5 | -4 | nt | 11 | 3 | nt | nt
O=C1/C(=C\c2cccc([N+](=O)[O-])c2O)SC(=S)N1Cc1ccccc1 | -2 | -1 | -12 | 37* | -1 | 2 | 93* | 78*
CC(C)CNC(=O)C1CSCCS(=O)(=O)N1Cc1ccccc1 (stereo not drawn) | nt | nt | nt | -1 | nt | nt | nt | nt
COc1ccc2nc(Nc3ccc4c(c3)OCO4)sc2c1 | 0 | 4 | 4 | 10 | -24 | 13 | nt | nt
O=C(COC(=O)c1ccc(N2CCOCC2)c([N+](=O)[O-])c1)Nc1ccc2c(c1)OCO2 | 5 | 6 | 8 | 0 | 2 | -7 | nt | nt
Cc1nn(-c2ccccc2)c(C)c1/C=N/NC(=O)c1ccccc1NS(=O)(=O)c1cccs1 | -6 | -3 | 4 | 62* | 11 | 5 | 60* | 21*
